# Calls of active or inactive are those of the source. Rule as the data show it, unless noted: active = inhibition above about 80%; inactive = the rest.
# Columns and labels:
# [1] = UWB1.289 ovarian carcinoma cell growth inhibition, synergistic combos for chromothripsis tumors, BGB or cisplatin combos (AID 1671456); details: UWB1.289 ovarian carcinoma cells, stronger effect = higher value;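 also: cells exposed to compound for four days; 0% = vehicle DMSO and 100% = killing by high DMSO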
# [2] = LFS_MB_2R medulloblastoma cell growth inhibition, synergistic combos for chromothripsis tumors, cisplatin combos (AID 1671457); details: LFS_MB_2R medulloblastoma cells, stronger effect = higher value;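 also: cells exposed to compound for four days before readout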
# [3] = MDA-MB-436 breast carcinoma cell growth inhibition, synergistic combos for chromothripsis tumors, BGB or cisplatin combos (AID 1671458; call rule not given here;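 also: cells exposed for 96 hours; 0% = vehicle DMSO and 100% = killing by high DMSO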); details: MDA-MB-436 breast carcinoma growth inhibition, drug combinations, stronger effect = higher value
# [4] = UWB1.289_BRCA1 ovarian cancer growth, cell-based, BGB or cisplatin combinations (AID 1671459); details: UWB1.289 BRCA1 ovarian carcinoma, drug combinations, stronger effect = higher value
# [5] = human astrocyte viability loss, single and combined drugs, cytotoxicity control for chromothriptic childhood tumor combination screen, cell-based, BGB or cisplatin IC20 combos (AID 1671460); details: Human astrocytes, drug combinations, stronger effect = higher value;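 also: cells exposed to compounds for 96 hours before viability readout; 0% = vehicle and 100% = killing control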
# [6] = growth inhibition of BT084 medulloblastoma cells, cell-based, ICGC_MB145, cisplatin and BGB IC40 combos (AID 1671461); details: drug combinations, stronger effect = higher value;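 also: cells exposed to drugs for 96 hours; 0% = vehicle DMSO and 100% = high DMSO full killing control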
# [7] = growth inhibition of RCMB18 medulloblastoma cells, cell-based, cisplatin and BGB IC40 combos (AID 1671462); details: stronger effect = higher value;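 also: cells exposed to compound for four days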
# [8] = growth inhibition of CRL1545 osteosarcoma cells, cell-based, cisplatin and BGB IC20 combos (AID 1671464); details: stronger effect = higher value;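 also: cells exposed to compound for 96 hours before readout; 0% = vehicle DMSO and 100% = high DMSO killing control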
# F380Y = assay: modulators of BK channel variants, profiling panel, selectivity assay, cell-based, U2OS BacMam, thallium flux, beta subunits (AID 1259406;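 active = thallium flux through the channel raised or lowered by more than 3 SD from vehicle-only wells, actives on both sides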;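 also: initial slope of Thallos dye fluorescence rise after thallium is added; log ratio against the mean of 0.3% DMSO vehicle wells on the same plate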); details: at 30 µM
# F380Y/beta2Delta = assay: as above; details: at 30 µM
# [9] = biological target: Calcium-activated potassium channel subunit alpha-1 (Homo sapiens) + Leucine-rich repeat-containing protein 26 (Homo sapiens) (UniProt Q12791+Q2I0M4); assay: as above; details: F380Y/Slo1WT/gamma1, at 30 µM
# R275C = assay: as above; details: at 30 µM
# R275C/beta1 = assay: as above; details: at 30 µM
# R275C/beta2Delta = assay: as above; details: at 30 µM
# [10] = measured here: inhibition with BGB combination, at 0.05 µM
# [11] = measured here: inhibition with cisplatin combination, at 0.05 µM
# [12] = measured here: combination with cisplatin, at 0.5 µM
# [13] = measured here: combination with cisplatin, at 5 µM
# [14] = measured here: BGB combination, at 0.5 µM
# [15] = measured here: BGB combination, at 5 µM
# [16] = measured here: cisplatin combination, at 0.5 µM
# [17] = measured here: cisplatin combination, at 5 µM
# [18] = BGB combination, concentration series, at 5 µM
# [19] = cisplatin combination, concentration series, at 5 µM
# [20] = measured here: combo with BGB IC20, at 0.5 µM
# [21] = measured here: combo with cisplatin IC20, at 0.5 µM
# [22] = cisplatin combination, at 0.5 µM
# [23] = measured here: BGB IC40 combination 0.05 uM, at 0.05 µM
# [24] = measured here: BGB IC40 combination, at 0.05 µM
# [25] = measured here: with BGB IC20 combination, at 0.5 µM
# [26] = measured here: with cisplatin IC20 combination, at 0.5 µM
# Chain of Calcium-activated potassium channel subunit alpha-1 (Homo sapiens) + Leucine-rich repeat-containing protein 26 (Homo sapiens) (Q2I0M4 whole entry, looked up, one chain of several): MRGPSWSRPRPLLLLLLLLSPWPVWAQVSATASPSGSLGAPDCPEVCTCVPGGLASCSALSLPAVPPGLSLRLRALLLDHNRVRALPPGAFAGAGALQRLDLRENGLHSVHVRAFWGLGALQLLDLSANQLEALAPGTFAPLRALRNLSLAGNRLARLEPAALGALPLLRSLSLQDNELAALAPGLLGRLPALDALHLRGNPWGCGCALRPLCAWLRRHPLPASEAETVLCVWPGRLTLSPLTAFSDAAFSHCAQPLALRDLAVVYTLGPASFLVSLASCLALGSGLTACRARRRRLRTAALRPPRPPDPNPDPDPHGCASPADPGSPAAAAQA
smiles,measurement,setting,value
NC(=O)NO,inhibition,[1]; at 0.5 µM,5.4% (inactive)
same,inhibition,[1]; [10],5.3%
same,inhibition,[1]; [11],-10.2%
same,inhibition,[2]; at 0.5 µM,11.7% (inactive)
same,inhibition,[2]; [12],8.29%
same,inhibition,[2]; [13],17%
same,inhibition,[3]; at 0.5 µM,-8.14% (inactive)
same,inhibition,[3]; [14],-5.6%
same,inhibition,[3]; [15],-2.86%
same,inhibition,[3]; [16],-19.6%
same,inhibition,[3]; [17],19.7%
same,inhibition,[4]; [18],13.1%
same,inhibition,[4]; at 0.5 µM,4.57% (inactive)
same,inhibition,[4]; [19],15.7%
same,inhibition,[5]; at 0.5 µM,-3.17% (inactive)
same,inhibition,[5]; [20],-6.58%
same,inhibition,[5]; [21],5.32%
same,inhibition,[6]; at 0.5 µM,3.97% (inactive)
same,inhibition,[6]; [22],0.756%
same,inhibition,"[6]; cisplatin combination, at 5 µM",-27.3%
same,inhibition,[6]; [23],10.1%
same,inhibition,"[6]; single agent, at 5 µM",1.06%
same,inhibition,[7]; at 0.5 µM,12.5% (inactive)
same,inhibition,"[7]; cisplatin combo, at 5 µM",15.7%
same,inhibition,[7]; [24],-13.6%
same,inhibition,[7]; [12],28.2%
same,inhibition,"[7]; single agent, at 5 µM",-32.4%
same,inhibition,[8]; at 0.5 µM,-15.5% (inactive)
same,inhibition,[8]; [25],6.18%
same,inhibition,[8]; [26],-26.4%
same,inhibition,"[8]; single agent, at 0.05 µM",-10.2%
same,inhibition,"[8]; single agent, at 5 µM",-5.37%
CC1CCN(CCCC(=O)c2ccc(F)cc2)CC1,log fold change Tl+ flux,F380Y,0.0312 (inactive)
same,log fold change Tl+ flux,F380Y/beta2Delta,0.0189 (inactive)
same,log fold change Tl+ flux,[9],0.000816 (inactive)
same,log fold change Tl+ flux,R275C,0.0359 (inactive)
same,log fold change Tl+ flux,R275C/beta1,-0.0458 (inactive)
same,log fold change Tl+ flux,R275C/beta2Delta,0.0277 (inactive)
CCn1cc(C(=O)O)c(=O)c2cc3c(cc21)OCO3,inhibition,[1]; at 0.5 µM,2.29% (inactive)
same,inhibition,[1]; [10],-2.14%
same,inhibition,[1]; [11],-6.63%
same,inhibition,[2]; at 0.5 µM,-21.9% (inactive)
same,inhibition,[2]; [12],-20.2%
same,inhibition,[2]; [13],-21.2%
same,inhibition,[3]; at 0.5 µM,-14.4% (inactive)
same,inhibition,[3]; [14],-16.2%
same,inhibition,[3]; [15],-18.6%
same,inhibition,[3]; [16],-20.7%
same,inhibition,[3]; [17],-20.6%
same,inhibition,[4]; [18],-2.14%
same,inhibition,[4]; at 0.5 µM,1.91% (inactive)
same,inhibition,[4]; [19],15.4%
same,inhibition,[5]; at 0.5 µM,-0.34% (inactive)
same,inhibition,[5]; [20],2.16%
same,inhibition,[5]; [21],-8.86%
same,inhibition,[6]; at 0.5 µM,-9.83% (inactive)
same,inhibition,[6]; [22],15.9%
same,inhibition,"[6]; cisplatin combination, at 5 µM",-11.8%
same,inhibition,[6]; [23],27.5%
same,inhibition,"[6]; single agent, at 5 µM",-16.8%
same,inhibition,[7]; at 0.5 µM,-3.66% (inactive)
same,inhibition,"[7]; cisplatin combo, at 5 µM",2.43%
same,inhibition,[7]; [24],-11.1%
same,inhibition,[7]; [12],16.7%
same,inhibition,"[7]; single agent, at 5 µM",-9.78%
same,inhibition,[8]; at 0.5 µM,-6.67% (inactive)
same,inhibition,[8]; [25],-7.74%
same,inhibition,[8]; [26],-6.13%
same,inhibition,"[8]; single agent, at 0.05 µM",12.4%
same,inhibition,"[8]; single agent, at 5 µM",12.2%

# — PubChem BioAssay
